According to PubChem BioAssay (NCI):
This is part of a sample that, as a whole, favours compounds with a hit. Of some 83,000 tested, about 20% had one in any assay.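 The endpoint reported here, percent growth, reads 100 for growth as untreated, 0 for no net growth and -100 for all cells dead.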 The source made the active and inactive calls. Rule for the calls: active = growth percent below 10; inactive = the rest.

Key:
Test in all cases: NCI-60 one-dose screen, 48 h (100 = growth as untreated, 0 = no growth, -100 = all killed)
Conditions in all cases: 10 µM unless noted
[1] = system: SR leukemia
[2] = system: RPMI-8226 leukemia
[3] = system: OVCAR-8 ovarian
[4] = system: OVCAR-5 ovarian
[5] = system: OVCAR-4 ovarian
[6] = system: SK-OV-3 ovarian
[7] = system: IGROV1 ovarian
[8] = system: OVCAR-3 ovarian
[9] = system: HS 578T breast
[10] = system: NCI/ADR-RES ovarian
[11] = system: T-47D breast
[12] = system: BT-549 breast
[13] = system: MDA-MB-435 melanoma
[14] = system: SW-620 colon
[15] = system: MCF7 breast
[16] = system: HCT-116 colon
[17] = system: HCC-2998 colon
[18] = system: KM12 colon

Measured: growth

O=C1/C(=C/c2ccc(F)cc2)CN(C(=O)C(Cl)Cl)C/C1=C\c1ccc(F)cc1
inactive: [5] 12.7% | [6] 23.5%
active: [1] -18.4% | [2] -31.4% | [3] -9.41% | [4] -53.8% | [7] -50.3% | [8] -95.1% | [9] 6.3% | [10] 5.22% | [11] -22.4% | [12] -80.1% | [13] -93.7% | [14] -73.1% | [15] -60.9% | [16] -92.8% | [17] -89.3% | [18] -66.3%

CS(=O)(=O)Nc1cc(-c2ccc3ncc(C#N)c(Nc4ccc(F)c(Cl)c4)c3c2)cnc1Cl
inactive: [10] 21.9%
active: [1] -0.801% | [2] -38.5% | [3] 4.09% | [4] 6.33% | [5] -6.46% | [6] -25.7% | [7] -16.4% | [8] -19.3% | [9] -17.7% | [11] -13.3% | [12] -14.5% | [13] 2.34% | [14] 5.69% | [15] 4.03% | [16] 4% | [17] 6.92% | [18] 8.82%

COc1cc(C(=O)c2c(-c3ccccc3)oc3c(OC)cccc23)cc(OC)c1OC
active: [1] 6.57% | [8] -13.2% | [9] 2.09% | [12] -5.83% | [13] -28.9% | [16] -8.11% | [17] -4.94% | [18] 3.21%
inactive: [2] 17.6% | [3] 17.2% | [4] 39.8% | [5] 32.3% | [6] 44.2% | [7] 12.3% | [10] 11.9% | [11] 58.2% | [14] 20.1% | [15] 10.1%

O=C(/C=C(O)/C=C/c1cccc2[nH]ccc12)/C=C/c1cccc2[nH]ccc12
active: [2] 2.9% | [13] -2.09%
inactive: [1] 10.3% | [3] 72.6% | [4] 99.7% | [5] 91.7% | [6] 85.6% | [7] 70.3% | [8] 103% | [9] 91% | [10] 87.6% | [11] 65% | [12] 76.4% | [14] 50.5% | [15] 16.5% | [16] 46.3% | [17] 102% | [18] 95.3%

Nn1c(=O)c(=O)[nH]c2c(cnn2-c2ccccc2)c1=O
inactive: [1] 94.5% | [2] 103% | [3] 97.3% | [4] 108% | [5] 118% | [6] 102% | [7] 118% | [8] 107% | [9] 111% | [10] 106% | [11] 108% | [12] 114% | [13] 107% | [14] 110% | [15] 99.4% | [16] 108% | [17] 105% | [18] 107%

COC(=O)c1c2c(c(C)[n+]([O-])c1C)C(=O)C(NCc1ccc(OC)cc1)=CC2=O
active: [1] 9.98% | [3] -15.2% | [5] -39.2% | [7] 8.2% | [8] -18.6% | [11] 3.48% | [13] -67.6% | [14] 6.71% | [15] -7.88% | [16] 3.89%
inactive: [2] 23.6% | [4] 53% | [6] 99.2% | [9] 84.8% | [10] 10.1% | [12] 56% | [17] 15.1% | [18] 14.3%

NC1=Nc2cc(OCCCCN3Cc4ccccc4C3)c(OCC3CC3)cc2C12CCCC2
active: [2] 5.52% | [11] -46.9% | [13] 5.33% | [14] 3.2% | [17] -58.2%
inactive: [1] 11.3% | [3] 45.1% | [4] 65.3% | [5] 39.6% | [6] 93.4% | [7] 50% | [8] 52.5% | [9] 53.3% | [10] 73.2% | [12] 82.2% | [15] 10.6% | [16] 11.3% | [18] 46.5%

CCO/C=N/C1=C(C#N)C(c2ccc(F)cc2)c2sc3c(F)cccc3c2O1 (stereo unspecified)
active: [8] 8.43% | [13] -23.7%
inactive: [1] 31.8% | [2] 41.9% | [3] 51.5% | [4] 83.4% | [5] 67.8% | [6] 46.9% | [7] 50.3% | [9] 24.4% | [10] 25.6% | [11] 40.6% | [12] 48.5% | [14] 20.6% | [15] 15.7% | [16] 39% | [17] 77% | [18] 32.5%

CC1CCN(C(=S)SCC(=O)NC(=O)c2ccccc2)CC1
inactive: [1] 80.6% | [2] 102% | [3] 112% | [4] 101% | [5] 96.6% | [6] 104% | [7] 107% | [8] 111% | [9] 102% | [10] 105% | [11] 84.7% | [12] 106% | [13] 106% | [14] 105% | [15] 95.7% | [16] 109% | [17] 115% | [18] 97%

COC1=C(C)C(=O)N2[C@@H]1[C@H](c1ccccc1)OC21C=CC(=O)C=C1
inactive: [3] 19.4% | [5] 33.4% | [6] 112% | [9] 32.6% | [10] 20.1% | [11] 17.6% | [17] 35.7% | [18] 52.8%
active: [1] 2.4% | [2] -20.7% | [4] -56.1% | [7] -20.7% | [8] -4.05% | [12] -34.1% | [13] -48.8% | [14] -36% | [15] 7.61% | [16] -51%

CN1CCN(C(=O)[C@@]2(C)CC[C@]3(C)CC[C@]4(C)C(=CC[C@@H]5[C@@]6(C)CCC(=O)NC(C)(C)[C@@H]6CC[C@]54C)[C@@H]3C2)CC1
active: [1] -10.4%
inactive: [2] 20.6% | [3] 64.1% | [4] 83.8% | [5] 50.6% | [6] 53.8% | [7] 63.8% | [8] 57.8% | [9] 55.2% | [10] 59.6% | [11] 39.2% | [12] 45.9% | [13] 46.1% | [14] 19.7% | [15] 45% | [16] 21.8% | [17] 49% | [18] 46.8%

COc1cccc(/C=C/C(=O)c2cc3c(N)c(C(=O)Nc4cccc5ccccc45)sc3nc2C)c1
inactive: [1] 12.5% | [4] 15.8% | [5] 56.8% | [6] 56.2% | [9] 15% | [11] 32.3% | [12] 19.3% | [15] 13.4% | [16] 12.2% | [18] 11%
active: [2] -18.9% | [3] 3.72% | [7] -3.98% | [8] -17% | [10] 4.18% | [13] -50.7% | [14] -1.14% | [17] -23.8%

O=C(CCl)NNc1nccc(Nc2ccc(S(=O)(=O)Nc3ccncc3)cc2)n1
inactive: [1] 37.1% | [2] 31.3% | [3] 60.4% | [4] 67.7% | [5] 36.8% | [6] 90.5% | [7] 18.8% | [8] 24.2% | [9] 49.2% | [10] 51% | [11] 15.9% | [12] 25.6% | [13] 41.3% | [14] 28.5% | [15] 22.3% | [16] 10.7% | [17] 95.3% | [18] 62%

CC1(C)OB(O)c2cc(-c3nc4ccc5[nH]ncc5c4c4c3CCCC4)ccc21
inactive: [1] 24.5% | [2] 28.1% | [3] 46.3% | [4] 105% | [5] 67.1% | [6] 33.1% | [7] 38.7% | [8] 94.6% | [9] 68.7% | [10] 61.8% | [11] 34.9% | [12] 74.9% | [13] 48.8% | [14] 59.4% | [15] 44.1% | [16] 22.7% | [17] 82.9% | [18] 38.7%

O=c1c2ccccc2c(=O)c2c1sc1c(=O)c3ccc(O)cc3c(=O)c12
active: [1] -16.6% | [2] -38.6% | [3] -11.5% | [4] -74.7% | [5] -90.2% | [6] -92.1% | [7] -24% | [8] -57.1% | [9] -5.23% | [10] -14.1% | [11] -27.5% | [12] -92.6% | [13] -86.2% | [14] -71.1% | [15] -52.2% | [16] -29.2% | [17] -60.5% | [18] -31.5%

COc1ccc(-c2nc(-c3cn(C)c4ncccc34)cs2)cc1
inactive: [1] 12.2% [100 µM] | [3] 11.5% [100 µM] | [4] 28% [100 µM] | [7] 17.9% [100 µM] | [8] 17.9% [100 µM] | [9] 38.8% [100 µM] | [14] 10.8% [100 µM]
active: [2] -28.1% [100 µM] | [5] 1.57% [100 µM] | [6] -3.58% [100 µM] | [10] 3.69% [100 µM] | [11] -6.67% [100 µM] | [12] -30.1% [100 µM] | [13] -43.6% [100 µM] | [15] -17.8% [100 µM] | [16] -75.3% [100 µM] | [17] -9.69% [100 µM] | [18] 3.74% [100 µM]

O=S(=O)(NCCNc1nccc(-c2c(-c3cccc(O)c3)nc3occn23)n1)c1ccc(Br)cc1
inactive: [2] 29.8% | [3] 31.3% | [4] 51% | [5] 36.8% | [6] 29.4% | [8] 36% | [9] 21.8% | [10] 99.7% | [11] 11.3% | [12] 45.1% | [13] 13.1% | [14] 34.8% | [15] 17.7% | [16] 10.2% | [17] 50.7% | [18] 27%
active: [1] 7.33% | [7] 4.48%
